From PubChem BioAssay (NCI) come the findings set out here.

Among the test systems are SK-MEL-2 melanoma; SN12C renal; UO-31 renal; TK-10 renal; ACHN renal; CAKI-1 renal; A498 renal; CCRF-CEM leukemia; MOLT-4 leukemia; SR leukemia; RPMI-8226 leukemia; OVCAR-8 ovarian; OVCAR-5 ovarian; OVCAR-4 ovarian; SK-OV-3 ovarian; IGROV1 ovarian; OVCAR-3 ovarian; HS 578T breast; NCI/ADR-RES ovarian.
Experiment in all cases: NCI-60 one-dose screen, 48 h (100 = growth as untreated, 0 = no growth, -100 = all killed)
Conditions in all cases: 10 µM unless noted

This is part of a sample that, as a whole, favours compounds with a hit. Of some 83,000 tested, about 20% had one in any assay.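 Interpretation: 100, growth as untreated; towards 0, rising growth inhibition; 0, no net growth; 0 to -100, cell death. Compounds scoring below 10 were considered active.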 Unmarked numbers belong to inactive results. The source made the active and inactive calls.

Take `N#Cc1c(-c2ccc(Cl)cc2)nc(NN=Cc2cccc(Cl)c2)nc1N1CCOCC1`: the growth was 96.5% in the test on SK-MEL-2 melanoma; 91.8% in the test on SN12C renal; 53.5% in the test on UO-31 renal; 106% in the test with TK-10 renal; 74.3% in the test on ACHN renal; 67.4% in the test with CAKI-1 renal. For the same compound, the growth in the test with A498 renal was 42.2%; with CCRF-CEM leukemia it was 72.5%; with MOLT-4 leukemia, 53.3%; with SR leukemia it was 8.74% (active); in the test on RPMI-8226 leukemia, 65.1%; in the test with OVCAR-8 ovarian, 96.7%. Moreover, the growth in the test with OVCAR-5 ovarian was 103%; with OVCAR-4 ovarian, 94.3%; in the test with SK-OV-3 ovarian it was 111%; in the test on IGROV1 ovarian, 75.2%; in the test with OVCAR-3 ovarian it was 87.4%; in the test on HS 578T breast, 96.6%. The growth in the test on NCI/ADR-RES ovarian is 89.2%.

As for `CNC(=O)c1cc(Oc2ccc3nc(NC(=O)NC(C)C)sc3c2)ccn1`, the growth with SK-MEL-2 melanoma was 89.9%; in the test with SN12C renal, 86.3%; in the test on UO-31 renal, 79.2%; with TK-10 renal it was 88.6%; with ACHN renal, 94%; in the test with CAKI-1 renal, 91.9%. Also, the growth is 51.4% in the test with A498 renal; 64.4% with CCRF-CEM leukemia; 40.7% in the test with MOLT-4 leukemia; 30.4% in the test on SR leukemia; 73.2% with RPMI-8226 leukemia; 88.4% in the test on OVCAR-8 ovarian. The growth is 117% in the test on OVCAR-5 ovarian; 77.8% in the test with OVCAR-4 ovarian; 87% with SK-OV-3 ovarian; 86.7% in the test with IGROV1 ovarian; 97.4% with OVCAR-3 ovarian; 65% in the test with NCI/ADR-RES ovarian.

`C=CN(C(=O)N1CCN(c2cc3c(cc2F)c(=O)c(C(=O)O)cn3C2CC2)CC1)c1nc(-c2ccc(C)cc2)cs1`: the growth with SK-MEL-2 melanoma is 35.2%; in the test on SN12C renal, 8.99% (active); with UO-31 renal it was 13.4%; with TK-10 renal, 42.3%; in the test on ACHN renal, 27.7%; in the test with CAKI-1 renal it was 20.9%. The growth in the test with A498 renal is -4.05% (active); in the test with CCRF-CEM leukemia it was 4.64% (active); in the test on MOLT-4 leukemia it was 13.9%; with SR leukemia, 13.7%; with RPMI-8226 leukemia, 7.02% (active); in the test with OVCAR-8 ovarian, 14.1%. Moreover, the growth in the test with OVCAR-5 ovarian is 38.5%; in the test on OVCAR-4 ovarian it was 23.3%; with IGROV1 ovarian it was 22.4%; in the test on OVCAR-3 ovarian it was 5.61% (active); in the test with HS 578T breast, 13.8%; in the test on NCI/ADR-RES ovarian, 44.9%.

For the compound `Clc1nc(N2CCC[N+]3(CC2)CC[N+]2(CCCNCC2)CC3)nc(N2CCC[N+]3(CC2)CC[N+]2(CCCNCC2)CC3)n1` (configuration not stated), the growth in the test with SK-MEL-2 melanoma was 106%; with SN12C renal it was 93.7%; in the test with UO-31 renal it was 97.9%; in the test on ACHN renal, 115%; with CAKI-1 renal, 65.1%; in the test on A498 renal, 114%. Besides, the growth in the test with CCRF-CEM leukemia was 96.7%; in the test on MOLT-4 leukemia, 92.3%; in the test on SR leukemia, 90.4%; with RPMI-8226 leukemia, 99.8%; with OVCAR-8 ovarian, 86%; in the test with OVCAR-5 ovarian, 113%. For the same compound, the growth in the test with OVCAR-4 ovarian was 98.4%; with SK-OV-3 ovarian, 76.2%; in the test on IGROV1 ovarian, 97.3%; in the test on OVCAR-3 ovarian it was 92.2%; in the test on HS 578T breast, 98.3%; with NCI/ADR-RES ovarian, 92.6%.

Turning to `CC/C(=C(/c1ccc(Cl)cc1)c1ccc(OCCN2CCCC2)cc1)c1ccccc1`, the growth in the test with SK-MEL-2 melanoma is 88%; in the test with SN12C renal, 69.3%; in the test with UO-31 renal it was 66.2%; with TK-10 renal, 93.5%; in the test with ACHN renal, 87.9%; in the test on CAKI-1 renal, 61.6%. Also, the growth is 79.7% in the test on A498 renal; 36.9% with CCRF-CEM leukemia; 42.8% in the test with MOLT-4 leukemia; -10.5% (active) with SR leukemia; 7.58% (active) in the test on RPMI-8226 leukemia; 69.7% in the test with OVCAR-8 ovarian. Further, the growth was 82.4% in the test on OVCAR-5 ovarian; 72.2% with OVCAR-4 ovarian; 104% in the test with SK-OV-3 ovarian; 76.6% in the test on IGROV1 ovarian; 70.2% in the test with OVCAR-3 ovarian; 71.3% with HS 578T breast. For the same compound, the growth in the test on NCI/ADR-RES ovarian is 80.1%.

Take `O=C(Nc1cccc(Cn2c(=O)[nH]c3ccc(Oc4ncccn4)cc3c2=O)c1)c1cccc(Cl)c1`: the growth in the test with SK-MEL-2 melanoma is 71.7%; in the test with SN12C renal, 80.1%; in the test on UO-31 renal, 39.6%; in the test on TK-10 renal, 53.3%; in the test with ACHN renal it was 60%; in the test on CAKI-1 renal it was 52.4%. Also, the growth in the test on A498 renal was 45.3%; in the test with CCRF-CEM leukemia it was 47.1%; in the test with MOLT-4 leukemia, 15.4%; in the test on SR leukemia, 35.9%; with RPMI-8226 leukemia, 35.1%; in the test on OVCAR-8 ovarian it was 58.4%. Moreover, the growth is 86.2% in the test with OVCAR-5 ovarian; 30.5% in the test on OVCAR-4 ovarian; 82.5% in the test on SK-OV-3 ovarian; 62.4% in the test on IGROV1 ovarian; 67.6% with OVCAR-3 ovarian; 73.7% in the test with HS 578T breast. Besides, the growth in the test with NCI/ADR-RES ovarian was 77.5%.

For the compound `COc1ccc(/C=N\NC(=O)c2ccc3nc(-c4ccc(Cl)cc4)[nH]c3c2)cc1`, the growth was 64.1% in the test with SK-MEL-2 melanoma; 6.24% (active) in the test on SN12C renal; 81.9% in the test with UO-31 renal; 39.1% in the test on TK-10 renal; 21.9% in the test with ACHN renal; 60.5% with CAKI-1 renal. In addition, the growth was 66.6% in the test with A498 renal; 65.3% in the test on CCRF-CEM leukemia; 68.2% with MOLT-4 leukemia; 0.647% (active) in the test with SR leukemia; 59.2% in the test on RPMI-8226 leukemia; 31.3% in the test on OVCAR-8 ovarian. In addition, the growth in the test with OVCAR-5 ovarian was 77.3%; in the test with OVCAR-4 ovarian, -30.6% (active); with SK-OV-3 ovarian it was 72.3%; in the test with IGROV1 ovarian, 14.6%; in the test on OVCAR-3 ovarian it was 20.1%; with HS 578T breast, 32.3%. In addition, in the test on NCI/ADR-RES ovarian, the growth is 73.6%.

For the compound `O=c1ccc2c(ccc3ncccc32)o1`, the growth was 112% with SK-MEL-2 melanoma; 106% in the test on SN12C renal; 77.1% in the test with UO-31 renal; 95.6% in the test with ACHN renal; 90% in the test on CAKI-1 renal; 81.8% with A498 renal. Also, the growth in the test with CCRF-CEM leukemia is 104%; in the test on MOLT-4 leukemia, 92.7%; in the test with SR leukemia it was 103%; in the test on RPMI-8226 leukemia, 112%; with OVCAR-8 ovarian, 105%; with OVCAR-5 ovarian it was 104%. The growth with OVCAR-4 ovarian is 111%; in the test with SK-OV-3 ovarian, 104%; with IGROV1 ovarian, 109%; in the test on OVCAR-3 ovarian it was 108%; in the test with HS 578T breast it was 108%.
